Measurements: the supplement of paper PMC9334596
“And” between values parts separate entries of the source, which are not always exact repeats. Identical values can stand only once. Over roughly 5,300 compounds, “PER2::LUC luminescence relative to vehicle control” has its median near 0.96; the highest 2% begin near 1.3. The entries come from a sample that favours the highest values as a whole.

System: mPer2Luc MEF
Experiment: PER2::LUC luminescence relative to vehicle control (fold of vehicle); higher = higher PER2::LUC reporter signal
Conditions: 10 µM
How it was run: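 Compounds from commercial libraries were added at 10 μM to 384-well plates seeded 48 h earlier with ~3000 mPer2Luc mouse embryonic fibroblasts per well. The cells were kept in DMEM with 10% FBS at 37 °C and 5% CO2. Luminescence was read with ONE-Glo 24 h and 30 h after treatment, then an alamarBlue viability assay was run. Values are PER2::LUC luminescence relative to vehicle control, as fold change.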

Row | SMILES | PER2::LUC luminescence (time after treatment 24 h) | PER2::LUC luminescence (time after treatment 30 h)
1 | CN(CCCNC(=O)c1ccc2nc3c(c(Cl)c2c1)CCCC3)Cc1ccccc1 | 0.848 | 0.958
2 | Cc1cc(C)c(/C=C2\C(=O)Nc3ccc(Cl)cc32)[nH]1 | 1.06 | 1.02
3 | C[N+](C)(C)C[C@H](O)CC(=O)O | 0.959 | 0.919
4 | O=Cc1ccc2cccc(O)c2n1 | 1.1 | 0.962
5 | CCOCCOc1ccccc1C(N)=O | 0.861 | 1.09
6 | O=C(O)c1cc(=O)c2ccccc2o1 | 0.998 and 1.05 | 0.946 and 1.14
7 | CCOC(=O)CCCCCCCCCCCN(C)C(=O)CO[C@H](C)[C@@H](C)OCC(=O)N(C)CCCCCCCCCCCC(=O)OCC | 1.2 | 1.08
8 | COc1ccccc1N1CCN(CCN2C(=O)N=C3C(=Nc4ccccc43)C2=O)CC1 | 0.831 | 0.823
9 | Cn1nnc(-c2ccc(-c3ccc(N4C[C@H](CO)OC4=O)cc3F)cn2)n1 | 1.39 and 1.4 | 1.56 and 1.53
10 | Cn1c([N+](=O)[O-])cnc1COC(N)=O | 1.15 | 1.27
11 | c1ccc2c(Cc3c[nH]c4ccccc34)c[nH]c2c1 | 0.956 and 0.816 | 1.02 and 0.84
12 | Oc1ccccc1NCc1ccccn1 | 0.921 | 1.05
13 | CC1=C(/C=C/C(C)=C/C=C/C(C)=C/CO)C(C)(C)CCC1 | 1.35 and 1.26 and 1.07 | 1.26 and 1.06 and 1.11
14 | O=C(O)c1cc(=O)c2ccccc2[nH]1 | 1.08 | 0.931
15 | O=C(O)[C@H]1O[C@@H](Oc2cc3oc(-c4ccccc4)cc(=O)c3c(O)c2O)[C@H](O)[C@@H](O)[C@@H]1O | 1.22 | 1.34
16 | CCOc1cc2c(c(F)c1OCC)C(=N)N(CC(=O)c1cc(N3CCOCC3)c(OC)c(C(C)(C)C)c1)C2 | 0.14 | 0.117
17 | COc1ccc(C(=O)c2ccc(C)cc2)c(O)c1 | 1.02 and 1.29 | 1.55 and 1.57
18 | O=c1c(-c2ccc(O)cc2)coc2cc(O[C@@H]3O[C@H](CO)[C@@H](O)[C@H](O)[C@H]3O)ccc12 | 1.25 | 1.39
19 | CC(Nc1ccc(-c2nn[nH]n2)cc1)C(=O)O (racemic) | 0.971 | 0.96
20 | Clc1ccc(Nc2nc3ccccc3c3nc(C4CCCCC4)[nH]c23)cc1Cl | 0.84 | 0.867
21 | CCCCC(CC)COC(=O)C(C#N)=C(c1ccccc1)c1ccccc1 (stereo not drawn) | 1.01 and 1.15 | 1.08 and 1.14
22 | Cc1ccccc1CNc1ncnc2c1ncn2[C@@H]1O[C@H](CO)[C@@H](O)[C@H]1O | 1.35 | 1.28
23 | COc1cnc(NS(=O)(=O)c2ccc(N)cc2)nc1 | 0.926 | 1

Row | SMILES | PER2::LUC luminescence (time after treatment 24 h) | PER2::LUC luminescence (time after treatment 30 h)
24 | CCOc1ccc(C(=O)c2ccc(O)c(O)c2O)cc1 | 0.963 | 1.08
25 | COc1ccc(-c2oc3ccccc3c(=O)c2OC)cc1 | 0.987 | 1.2
26 | CC1=C(/C=C/C(C)=C/C=C/C(C)=C\C(=O)O)C(C)(C)CCC1 | 1.75 and 1.62 and 1.8 | 1.89 and 1.79 and 1.52
27 | C[C@@](N)(C(=O)O)c1ccc(C(=O)O)cc1 | 1.01 | 0.938
28 | CC1=C(/C=C/C(C)=C/C=C/C(C)=C\CO)C(C)(C)CCC1 | 1.08 | 1.03
29 | O=C(O)c1ccccc1 | 0.918 | 0.766
30 | C[C@@H](Nc1cc(NS(=O)(=O)N2CCC2)nc(SCc2cccc(F)c2F)n1)[C@@H](O)CO | 1.03 | 1
31 | Cc1cc2nc3c(=O)[nH]c(=O)nc-3n(C[C@H](O)[C@H](O)[C@H](O)COP(=O)(O)O)c2cc1C | 1.22 | 0.887
32 | NC[C@@H](O)c1ccc(O)c(O)c1 | 1.26 | 1.04
33 | C#CCN(C)Cc1ccccc1 | 0.93 and 0.871 | 0.955 and 0.95
34 | C[C@H]1CC[C@@H](C(C)(C)O)CC2=C1CC[C@@H]2C | 1.46 | 1.05
35 | Nc1ccc(-c2nc3ccc(-c4nc5ccc(N)cc5[nH]4)cc3[nH]2)cc1 | 0.876 | 0.866
36 | O=C(Nc1ccc(Cl)cc1)c1cc(Br)ccc1O | 0.822 | 0.728
37 | O=C(Oc1ccccc1C(=O)O)c1ccccc1O | 1.15 and 0.613 | 1.16 and 0.995
38 | CC1CCC(C(C)C)C(O)C1 (racemic) | 1.02 | 1.25
39 | Nc1ccc(C(=O)O)cc1 | 0.924 and 0.9 | 0.926 and 0.943
40 | O=C(O)/C=C/c1ccc(-c2ccc(O)c(C34CC5CC(CC(C5)C3)C4)c2)cc1 | 0.735 | 0.721
41 | COc1ccccc1O | 0.97 | 0.878
42 | C/C1=C2N=C(/C=C3N=C(/C(C)=C4\[N-]C(C(CC(N)=O)C4(C)CCC(=O)NCC(C)OP(=O)([O-])OC4C(CO)OC(n5cnc6cc(C)c(C)cc65)C4O)C4(C)N=C1C(CCC(N)=O)C4(C)CC(N)=O)C(CCC(N)=O)C\3(C)C)C(CCC(N)=O)C/2(C)CC(N)=O.[CH3-].[Co+3] (stereo not drawn) | 1.07 | 1.03
43 | O=C(Nc1ccc(C(O)(C(F)(F)F)C(F)(F)F)cc1)c1ccc(C(F)(F)F)cc1 | 0.687 | 0.47
44 | Cc1ccc(NC(=O)Nc2cc(-c3ccccc3-c3nn[nH]n3)ccc2N(CC(C)C)CC(C)C)cc1 | 0.966 | 0.93
45 | Cc1cc(NC(=O)Nc2ccc3c(ccn3C)c2)sn1 | 1.59 | 1.52
46 | O=C(NCc1cccc(O)c1)c1cc2cc(F)ccc2[nH]1 | 0.948 | 0.986

Row | SMILES | PER2::LUC luminescence (time after treatment 24 h) | PER2::LUC luminescence (time after treatment 30 h)
47 | CC(C)Oc1ccc2c(=O)c(-c3ccccc3)coc2c1 | 1.9 | 1.92
48 | FC(F)(F)c1ccc(CNc2ccc(Cc3c[nH]c4ncc(Cl)cc34)cn2)cc1 | 0.83 | 0.83
49 | CN1C(=O)N[C@H](Cc2c[nH]c3c(Cl)cccc23)C1=O | 0.87 | 0.819
50 | COc1cc2ccc(=O)oc2cc1O | 1.02 | 1.04
51 | CCOC(=O)c1ccc(O)cc1 | 1.06 and 0.859 | 1.02 and 0.79
52 | C[C@@H]1CCNC(=O)c2cc3ccc(C(=O)Nc4nc5ccccc5n4CCCN(C)C)cc3n21 | 0.548 | 0.586
53 | COc1ncnc(NS(=O)(=O)c2ccc(N)cc2)c1OC | 0.986 | 0.84
54 | COc1ccc(-c2cc(=O)c3ccccc3o2)cc1 | 1.72 | 1.29
55 | C/C=C(/C)C(=O)O[C@H]1CC(C)=CC(=O)[C@@]2(C)CC[C@@](O)(C(C)C)[C@H]12 | 1.01 | 0.988
56 | COc1ccc(-c2cc(=O)c3c(O)cc(O)cc3o2)cc1O | 0.933 | 1.03
57 | C[C@@H]1O[C@@H](OC[C@H]2O[C@@H](Oc3cc(O)c4c(=O)cc(-c5ccc(O)cc5)oc4c3)[C@H](O)[C@@H](O)[C@@H]2O)[C@H](O)[C@H](O)[C@H]1O | 0.948 | 0.927
58 | CCO[C@H]1CN(C2CCC(O)(c3ccc4c(c3)OCO4)CC2)C[C@@H]1NC(=O)CNC(=O)c1cccc(C(F)(F)F)c1 (stereo partly drawn) | 0.97 | 0.88
59 | O=C(c1ccc(CN2CCOCC2)cc1)N1CCN(C2CC2)CC1 | 1.07 | 0.963
60 | CCCCOc1ccc(C(=O)CCN2CCCCC2)cc1 | 0.957 | 1.41
61 | CNc1ncnc2c1ncn2[C@@H]1O[C@H](CO)[C@@H](O)[C@H]1O | 0.974 | 1.04
62 | NC[C@H]1CC[C@H](C(=O)Oc2ccc(CCC(=O)O)cc2)CC1 | 0.828 | 0.901
63 | COc1cc(-c2coc3cc(O[C@@H]4O[C@H](CO)[C@@H](O)[C@H](O)[C@H]4O)c(OC)c(O)c3c2=O)cc(O)c1OC | 0.773 | 1.31
64 | c1ccc2[nH]c(-c3cscn3)nc2c1 | 1.41 | 1.35
65 | CC(Oc1ccc(Oc2cnc3ccc(Cl)cc3n2)cc1)C(=O)O (stereo not drawn) | 1.14 | 1.05
66 | COCCOc1nc(N)c2[nH]c(=O)n(Cc3ccccc3)c2n1 | 1.21 | 1.13
67 | CN(C)CC1CCC2=C(C1=O)C(c1ccc(Cl)c(Cl)c1)C1=C(CCC(CN(C)C)C1=O)O2 (stereo not drawn) | 1.15 | 1.08
68 | CC1=C([C@@H]2C=C3[C@@H](CC[C@]4(C)[C@@H]([C@H](C)CCCC(C)C)CC[C@@H]34)n3c(=O)n(-c4ccccc4)c(=O)n32)C[C@@H](O)C[C@@H]1O | 0.94 | 0.899
69 | OCC1OC(n2cnc3c(NC4CCCCC4)ncnc32)C(O)C1O (stereo not drawn) | 0.986 | 1.02

Row | SMILES | PER2::LUC luminescence (time after treatment 24 h) | PER2::LUC luminescence (time after treatment 30 h)
70 | CCCCN1CCCC1CNC(=O)c1cc(C#N)c2ccccc2c1OC (stereo not drawn) | 1 | 1.58
71 | CC[C@H](CC[C@@H](C)[C@H]1CC[C@H]2[C@@H]3CC=C4C[C@@H](OC(C)=O)CC[C@]4(C)[C@H]3CC[C@]12C)C(C)C | 1.04 | 1.02
72 | CC1(C)[C@@H](OC(=O)CCC(=O)O)CC[C@]2(C)[C@H]3C(=O)C=C4[C@@H]5C[C@@](C)(C(=O)O)CC[C@]5(C)CC[C@@]4(C)[C@]3(C)CC[C@@H]12 | 0.965 and 0.646 | 0.891 and 1.01
73 | OC1c2ccccc2N=C2CCCN21 (stereo not drawn) | 0.854 | 0.868
74 | N[C@@H](CCS(=O)O)C(=O)O | 0.964 | 0.944
75 | CCCNC[C@]1(O)[C@H](C)O[C@@H](O[C@H]2[C@H](C)[C@@H](O[C@@H]3O[C@H](C)C[C@H](N(C)C)[C@H]3O)[C@](C)(O)C[C@@H](C)CN[C@H](C)[C@@H](O)[C@](C)(O)[C@@H](CC)OC(=O)[C@@H]2C)C[C@@]1(C)OC | 1.05 | 0.881
76 | CC(=O)c1ccc(S(=O)(=O)NC(=O)NC2CCCCC2)cc1 | 1.02 | 0.908
77 | CC(CC(=O)O)C(N)C(=O)O (racemic) | 0.979 | 0.922
78 | COc1cccc(-c2cc(=O)c3ccc(OC)cc3o2)c1 | 0.879 | 0.955
79 | COc1ccc([C@@H]2CC(=O)c3c(O)cc(OC4O[C@H](CO[C@H]5O[C@@H](C)[C@@H](O)[C@@H](O)[C@H]5O)[C@H](O)[C@H](O)[C@H]4O)cc3O2)cc1O (stereo partly drawn) | 1.02 | 1.03
80 | C=CC(C1=CC(=O)C(OC)=CC1=O)c1ccc(OC)cc1 (stereo not drawn) | 1.16 | 1.02
81 | CC(C)=CCC[C@](C)(O)[C@H]1CC[C@]2(C)[C@@H]1CC[C@@H]1[C@@]3(C)CCC(=O)C(C)(C)[C@@H]3CC[C@]12C | 1.05 | 0.987
82 | COc1ccccc1-c1coc2cc(O)ccc2c1=O | 1.14 | 1.04
83 | O=C(NCc1cccs1)c1cc2nc(-c3ccco3)cc(C(F)(F)Cl)n2n1 | 1.03 | 1.11
84 | FC(F)(F)c1cccc(-c2noc(-c3cc(-c4ccccc4)c(C(F)(F)F)s3)n2)c1 | 1.17 | 1.14
85 | Cc1ccc(NC(=O)c2cccc(N(C)C)c2)cc1NC(=O)c1ccc(O)cc1 | 1.1 | 1.56
86 | CN1CCCN=C1/C=C/c1cccs1 | 1.2 and 1.03 | 0.92 and 1.16
87 | O=C(c1ccc(OCCCc2c[nH]cn2)cc1)C1CC1 | 1.09 and 1.51 | 1.33 and 1.29
88 | CC(C)c1c2cc(-c3ccnc(NC4CCC(NC5CCOCC5)CC4)n3)ccc2nn1C (stereo not drawn) | 0.008 | 0.002
89 | CNc1ccccc1C(=O)N1CCc2c([nH]c3ccccc23)C1=O | 1.56 | 1.79
